{"source": "PubChem BioAssay AID624069", "about": "(Southern Research Specialized Biocontainment Screening …, 2012)", "note": "Unmarked numbers belong to inactive results. No rule for the calls is given here."}
{"assay": "viability of Vero 76 cells – cell-based, set 5, cytotoxicity control, dose response (AID 624069)", "details": "Vero 76 cells cytotoxicity; series mostly up to 25 µM; viability: at the top concentration", "units": {"viability": "%"}}
{"smiles": "CC(C)(C)OC(=O)N1CCN(Cc2nc3ccc([N+](=O)[O-])cc3c(=O)n2-c2ccccc2F)CC1", "viability": 98.8}
{"smiles": "O=C(NCc1ccco1)C1CCN(C(=O)c2cc3sccc3n2Cc2ccc(F)cc2)CC1", "viability": 74.5}
{"smiles": "CCN1CCN(Cc2nc3ccccc3c(=O)n2-c2ccccc2F)CC1", "viability": 95.1}
{"smiles": "O=c1c2cc([N+](=O)[O-])ccc2nc(CN2CCNCC2)n1-c1ccccc1F", "viability": 89.6}
{"smiles": "CCN1CCN(Cc2nc3ccc([N+](=O)[O-])cc3c(=O)n2-c2ccccc2F)CC1", "viability": 93.1}
{"smiles": "CCN1CCN(Cc2nc3ccc([N+](=O)[O-])cc3c(=O)n2-c2ccc(F)cc2)CC1", "viability": 98}
{"smiles": "CCN1CCN(Cc2nc3ccc([N+](=O)[O-])cc3c(=O)n2-c2cccc(F)c2)CC1", "viability": 90.7}
{"smiles": "CCN1CCN(Cc2nc3ccc([N+](=O)[O-])cc3c(=O)n2-c2ccccc2)CC1", "viability": 91.7}
{"smiles": "CCN1CCN(Cc2nc3ccc(C(F)(F)F)cc3c(=O)n2-c2ccccc2F)CC1", "viability": 94.5}
{"smiles": "CN1CCN(Cc2nc3ccc([N+](=O)[O-])cc3c(=O)n2-c2ccccc2F)CC1", "viability": 101}
